Six molecules from PubChem BioAssay (NCATS) can be followed below.

A short description of assay [1]: AP1 Signaling Pathway (AID 357; active means well fitted curve in either direction with a large enough effect, not every such curve was filed as active; further: on the % scale 0 is the no-effect control and ±100 the full control effect). The method, boiled down: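 AP-1-bla ME-180 cells with beta-lactamase reporter under AP-1 response element, stimulated with EC50 EGF; compounds titrated, 5 hours at 37 degrees Celsius. CCF4 read at 460/530 nm ratio; positive and negative modulators judged by AC50.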
Assay [2] addresses Cytochrome P450 1A2 (Homo sapiens) (UniProt P05177). The assay is described as follows: p450-cyp1a2 (AID 410; calls by dose curve). In outline: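 Human CYP1A2 (20nM) demethylated Luciferin-ME at its Km (100uM) in 100mM KPO4. After 10 min compound preincubation, NADPH regeneration ran the reaction 60 min at room temperature. Luciferin was read by luminescence, normalized to 57 uM furafylline.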
Assay [3] in a line: NFAT Signaling Pathway (AID 444; active means well fitted curve in either direction with a large enough effect, not every such curve was filed as active;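 further: carbachol stimulus at about its EC50 of 1 µM final; on the % scale 0 is the no-effect control and ±100 the full control effect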). As to conditions: Jurkat NFAT-bla M1, carbachol, beta-lactamase ratio, 5 h; at 17.2 µM (top of the series) unless noted. In outline:
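Jurkat cells carrying an NFAT-driven β-lactamase reporter and co-transfected muscarinic M1 receptor were treated with compound plus carbachol (1 uM final, an EC50 level) for 5 h at 37 °C. CCF4 loading followed for 1 h at RT; 460/530 nm ratio gave %activity.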

Assay [4] can be described thus: Stat Signaling Pathway (AID 446; active means well fitted curve in either direction with a large enough effect, not every such curve was filed as active;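 further: ME-180 cervical cancer cells given 40 pM IL-6 alongside compound; SIE-controlled beta-lactamase reporter measured as 460/530 nm FRET emission ratio; on the % scale 0 is the no-effect control and ±100 the full control effect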). The method, boiled down:
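Reporter line: ME-180 cervical carcinoma, SIE-beta-lactamase. Treatment: compound with 40 pM IL-6, 5 hrs, 37 C, in low-serum OPTI-MEM with 10 mM HEPES pH 7.3. Detection: 460/530 nm fluorescence.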

The target in assay [5] is Glucocorticoid receptor (Homo sapiens) (UniProt P04150). The assay is described as follows: GR-GFP Redistribution (AID 450;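 active means compounds whose dose series gives a full or clear partial fitted curve of increased nuclear translocation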; further: potency means the concentration at half of the fitted maximal effect). Particulars: U2OS GR-GFP nuclear translocation, laser cytometry, 2 h.
Chain of Glucocorticoid receptor (Homo sapiens) (P04150 whole entry, looked up): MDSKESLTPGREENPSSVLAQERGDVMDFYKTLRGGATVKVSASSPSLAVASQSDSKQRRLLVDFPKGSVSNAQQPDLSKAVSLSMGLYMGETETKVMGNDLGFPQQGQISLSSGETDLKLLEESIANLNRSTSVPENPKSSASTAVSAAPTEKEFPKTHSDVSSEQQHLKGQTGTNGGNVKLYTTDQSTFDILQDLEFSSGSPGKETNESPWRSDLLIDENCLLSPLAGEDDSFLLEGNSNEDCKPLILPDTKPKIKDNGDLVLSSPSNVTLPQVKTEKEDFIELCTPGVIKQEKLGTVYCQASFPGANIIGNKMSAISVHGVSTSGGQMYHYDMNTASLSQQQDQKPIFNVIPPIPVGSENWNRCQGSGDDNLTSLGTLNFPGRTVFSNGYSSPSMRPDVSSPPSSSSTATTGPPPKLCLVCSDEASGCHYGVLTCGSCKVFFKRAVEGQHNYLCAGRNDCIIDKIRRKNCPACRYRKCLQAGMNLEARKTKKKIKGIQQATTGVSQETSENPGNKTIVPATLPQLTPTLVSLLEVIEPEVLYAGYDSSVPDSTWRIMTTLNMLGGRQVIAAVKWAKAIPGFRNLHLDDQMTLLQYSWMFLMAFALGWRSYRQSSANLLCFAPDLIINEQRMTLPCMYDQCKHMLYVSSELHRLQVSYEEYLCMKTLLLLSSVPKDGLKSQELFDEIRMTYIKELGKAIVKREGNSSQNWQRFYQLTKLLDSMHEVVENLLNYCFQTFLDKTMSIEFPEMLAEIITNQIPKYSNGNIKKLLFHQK
Assay [6] shares this target. The assay is described as follows: GR-EFC Redistribution (AID 451; calls by dose curve; further: potency means the concentration at half of the fitted maximal effect). As to conditions: CHO-K1 GR-EFC translocation, beta-gal luminescence, 2 h. The method, boiled down:
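CHO-K1 cells stably expressing nuclear-localized β-gal enzyme acceptor and GR fused C-terminally to the enzyme donor fragment; ligand-driven nuclear translocation restores β-gal by complementation. Compounds titrated up to 46 uM final, 2 h at 37 °C; luminescence read.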

In assay [7] the target is Mitogen-activated protein kinase 10 (Mus musculus) (UniProt Q61831). The assay is described as follows: JNK3 AlphaScreen Assay (AID 530; active means well fitted curve in either direction with a large enough effect, not every such curve was filed as active;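 further: kinase came from lysate of stimulated human HepG2 cells; signal reports phosphorylation of biotinylated GST-cJun 1-79 at Ser73 with 10 µM ATP; on the % scale 0 is the no-effect control and ±100 the full control effect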). The method, boiled down: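 JNK3 came from HepG2 lysates pre-activated with IL-1beta and TNF-alpha and phosphorylated biotinylated GST-cJun (1-79) at 10 uM ATP, pH 7.6, room temperature. Compounds were titrated. AlphaScreen signal used anti-phospho-cJun (Ser73) antibody.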
Background: Alpha assays give light when donor and acceptor beads are brought close together.

For assay [8], the target named is 3',5'-cyclic-AMP phosphodiesterase 4B (Homo sapiens) (UniProt Q07343). The assay is described as follows: qHTS Assay for Inhibitors of PDE-IV (AID 607; active means well fitted activation curve with a large enough effect in the main read-out, with a control signal flat, not every such curve was filed as active; further: % of control where 0% means no effect). The method, boiled down: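 Cell-based read-out of cAMP via a modified cyclic nucleotide-gated channel and membrane potential dye (535/590 nm) in HEK293 cells expressing PDE4 endogenously. Compounds tested up to 22.9 uM final; 100 uM RO 20-1724 reference.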
Chain of 3',5'-cyclic-AMP phosphodiesterase 4B (Homo sapiens) (Q07343 whole entry, looked up): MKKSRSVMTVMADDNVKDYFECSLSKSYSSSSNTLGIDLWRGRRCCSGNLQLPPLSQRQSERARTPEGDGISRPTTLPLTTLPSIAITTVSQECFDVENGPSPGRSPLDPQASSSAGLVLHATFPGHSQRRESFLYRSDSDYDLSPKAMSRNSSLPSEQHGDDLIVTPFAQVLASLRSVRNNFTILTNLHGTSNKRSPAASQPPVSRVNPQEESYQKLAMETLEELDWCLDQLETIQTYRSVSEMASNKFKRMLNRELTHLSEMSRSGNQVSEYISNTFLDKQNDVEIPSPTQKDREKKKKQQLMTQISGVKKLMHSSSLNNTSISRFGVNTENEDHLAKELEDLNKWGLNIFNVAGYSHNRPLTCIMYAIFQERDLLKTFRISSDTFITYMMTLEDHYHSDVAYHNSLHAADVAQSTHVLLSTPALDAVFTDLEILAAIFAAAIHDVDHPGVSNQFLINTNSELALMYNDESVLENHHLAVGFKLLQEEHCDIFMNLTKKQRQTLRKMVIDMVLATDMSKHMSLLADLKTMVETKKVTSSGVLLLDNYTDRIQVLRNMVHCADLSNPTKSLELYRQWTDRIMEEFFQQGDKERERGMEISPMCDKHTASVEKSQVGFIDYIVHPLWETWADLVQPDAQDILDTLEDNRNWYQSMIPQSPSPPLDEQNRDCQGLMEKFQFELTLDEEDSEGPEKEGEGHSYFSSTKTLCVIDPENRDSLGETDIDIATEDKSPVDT

A short description of assay [9]: qHTS Assay for Lipid Storage Modulators (AID 1519; calls by dose curve). Particulars: Drosophila S3 cells, BODIPY lipid droplet/cell ratio, laser cytometry, cells loaded with oleic acid; for activity change, negative = inhibition: at 25.7 µM (top of the series). In outline:
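Cells seeded at 5,000 per well were treated with compounds over a concentration series and loaded with oleic acid (400 uM, as added). Lipid droplet fluorescence (488 nm excitation, 500-530 nm channel) was read by laser-scanning cytometry and normalized to 20 uM Triacsin C.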
On the technique in general: qHTS replaces the single test concentration by a dilution series.

Assay [10] addresses Ubiquitin carboxyl-terminal hydrolase 1 (Homo sapiens) (UniProt O94782). The assay is described as follows: Inhibitors of USP1/UAF1: Pilot qHTS (AID 504865).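 Further: rhodamine fluorescence freed from ubiquitin-rhodamine substrate followed over time; top concentration of the series differs between compounds; on the % scale 0 is the no-effect control and ±100 the full control effect; nearly all actives have a fitted effect of over 35% in size.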 The method, boiled down:
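Kinetic fluorescence assay: 1nM USP1/UAF1, 15 min compound preincubation, then 150nM Ub-Rho; 480/540 nm.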

Assay [11] has as its target ATP-dependent 6-phosphofructokinase (Trypanosoma brucei brucei) (UniProt O15648). The assay is described as follows: qHTS Assay to Find Inhibitors of T. brucei phosphofructokinase: hit validation (AID 492961). The method, boiled down:
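Percent activity derived from corrected luminescence, normalized between 0x and 1x enzyme controls, then fitted to concentration-response curves. Conditions: 1.25 nM PFK, 0.1 mM ATP, 0.5 mM F6P, 45 min RT.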

In assay [12] the target is Luciferin 4-monooxygenase (Photinus pyralis) (UniProt P08659). The assay is described as follows: Biochemical firefly luciferase enzyme assay for NPC (AID 624030).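 Further: purified P. pyralis luciferase at 10 nM with luciferin and ATP substrate; 0% = DMSO and -100% = full luciferase inhibition by PTC124 control; nearly all actives have a fitted effect of over 70% in size.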 In outline: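 Counter-screen for direct inhibition of the luciferase enzyme by approved-drug library compounds, run at 10 nM enzyme in 50 mM Tris acetate (final). Luminescence was read within 5 min of enzyme-buffer addition and normalized to PTC124 versus DMSO (0%).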
Chain of Luciferin 4-monooxygenase (Photinus pyralis) (P08659 whole entry, looked up): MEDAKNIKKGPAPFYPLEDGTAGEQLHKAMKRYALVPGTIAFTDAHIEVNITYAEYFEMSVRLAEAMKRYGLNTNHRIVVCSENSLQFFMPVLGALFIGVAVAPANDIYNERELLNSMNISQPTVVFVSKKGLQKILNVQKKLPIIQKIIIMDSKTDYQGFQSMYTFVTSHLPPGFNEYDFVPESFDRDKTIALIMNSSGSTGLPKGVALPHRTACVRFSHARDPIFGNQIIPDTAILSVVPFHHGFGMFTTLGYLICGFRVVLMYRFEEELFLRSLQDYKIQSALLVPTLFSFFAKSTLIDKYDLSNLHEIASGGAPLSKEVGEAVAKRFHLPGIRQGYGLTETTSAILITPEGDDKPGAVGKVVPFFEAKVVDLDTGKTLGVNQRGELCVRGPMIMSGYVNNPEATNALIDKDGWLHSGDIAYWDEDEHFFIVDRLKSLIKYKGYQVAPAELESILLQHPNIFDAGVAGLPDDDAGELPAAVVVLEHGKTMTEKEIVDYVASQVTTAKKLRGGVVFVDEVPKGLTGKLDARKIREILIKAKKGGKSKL

Assay [13] is described as follows: qHTS profiling for inhibitors of Plasmodium falciparum proliferation (AID 504749). Further: nearly all actives have a fitted effect of over 60% in size. Further: potency means the concentration at half of the fitted maximal effect.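 On activity, negative = inhibition: 0% = DMSO vehicle and full inhibition = artemisinin control.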 Particulars: P. falciparum in erythrocytes, SYBR Green DNA, 72 h. In outline: (§1)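 P. falciparum-infected erythrocytes (0.3% parasitemia, 2.5% hematocrit final) were exposed to compounds for 72 h at 37 C in 5% CO2, then lysed with SYBR Green buffer overnight at room temperature; parasite DNA fluorescence was normalized to artemisinin and DMSO controls.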

The test system of assay [14] is 3D7. The description is as above. As to conditions: P. falciparum in erythrocytes, SYBR Green DNA, 72 h; series mostly up to 12.8 µM. The method, boiled down: as §1
For assay [15], the system named is C2A. The description is as above. Particulars: P. falciparum in erythrocytes, SYBR Green DNA, 72 h; series mostly up to 12.8 µM. The method, boiled down: as §1
The subject of assay [16] is CP217. Described as above. As to conditions: P. falciparum in erythrocytes, SYBR Green DNA, 72 h; series mostly up to 12.8 µM. The method, boiled down:
as §1

The test system of assay [17] is CP250. Described as above. Particulars: P. falciparum in erythrocytes, SYBR Green DNA, 72 h; series mostly up to 12.8 µM. In outline:
as §1

In assay [18] the test system is FAB9. Described as above. Particulars: P. falciparum in erythrocytes, SYBR Green DNA, 72 h; series mostly up to 12.8 µM. In outline:
as §1

The test system of assay [19] is JCK. Described as above. As to conditions: P. falciparum in erythrocytes, SYBR Green DNA, 72 h; series mostly up to 12.8 µM. The method, boiled down: as §1
Assay [20] deals with PC49. The assay is described as above. Particulars: P. falciparum in erythrocytes, SYBR Green DNA, 72 h; series mostly up to 12.8 µM. The method, boiled down: as §1
The mark [21] stands for this setting: measured here: cell count channel max response.
The mark [22] stands for this setting: measured here: lipid channel max response.

Records with an inconclusive call do not appear. Calls of active or inactive are those of the source. Unless noted, the call rests on the fitted dose curve; in most records, active means well fitted curve in the direction sought with a large enough effect; inconclusive means small, poorly fitted or top-dose-only effect, or another doubt; inactive means no such curve, though single readings can be large; an effect the other way counts as inactive or inconclusive. Where only a bound is given, the exact number is not on record here.

Chain of ATP-dependent 6-phosphofructokinase (Trypanosoma brucei brucei) (O15648 whole entry, looked up): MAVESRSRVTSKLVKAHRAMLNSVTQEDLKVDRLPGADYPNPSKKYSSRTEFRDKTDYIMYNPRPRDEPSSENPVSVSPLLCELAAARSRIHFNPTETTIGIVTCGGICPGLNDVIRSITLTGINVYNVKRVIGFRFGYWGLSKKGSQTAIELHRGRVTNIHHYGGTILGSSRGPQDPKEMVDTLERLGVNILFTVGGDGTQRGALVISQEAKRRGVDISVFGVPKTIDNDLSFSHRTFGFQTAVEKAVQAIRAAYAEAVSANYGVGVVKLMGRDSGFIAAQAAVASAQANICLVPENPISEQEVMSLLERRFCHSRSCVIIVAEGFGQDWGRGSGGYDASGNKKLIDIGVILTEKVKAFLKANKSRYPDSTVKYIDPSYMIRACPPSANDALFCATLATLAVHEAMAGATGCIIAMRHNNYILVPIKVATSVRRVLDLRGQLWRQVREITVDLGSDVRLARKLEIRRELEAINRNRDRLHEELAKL
Chain of Ubiquitin carboxyl-terminal hydrolase 1 (Homo sapiens) (O94782 whole entry, looked up): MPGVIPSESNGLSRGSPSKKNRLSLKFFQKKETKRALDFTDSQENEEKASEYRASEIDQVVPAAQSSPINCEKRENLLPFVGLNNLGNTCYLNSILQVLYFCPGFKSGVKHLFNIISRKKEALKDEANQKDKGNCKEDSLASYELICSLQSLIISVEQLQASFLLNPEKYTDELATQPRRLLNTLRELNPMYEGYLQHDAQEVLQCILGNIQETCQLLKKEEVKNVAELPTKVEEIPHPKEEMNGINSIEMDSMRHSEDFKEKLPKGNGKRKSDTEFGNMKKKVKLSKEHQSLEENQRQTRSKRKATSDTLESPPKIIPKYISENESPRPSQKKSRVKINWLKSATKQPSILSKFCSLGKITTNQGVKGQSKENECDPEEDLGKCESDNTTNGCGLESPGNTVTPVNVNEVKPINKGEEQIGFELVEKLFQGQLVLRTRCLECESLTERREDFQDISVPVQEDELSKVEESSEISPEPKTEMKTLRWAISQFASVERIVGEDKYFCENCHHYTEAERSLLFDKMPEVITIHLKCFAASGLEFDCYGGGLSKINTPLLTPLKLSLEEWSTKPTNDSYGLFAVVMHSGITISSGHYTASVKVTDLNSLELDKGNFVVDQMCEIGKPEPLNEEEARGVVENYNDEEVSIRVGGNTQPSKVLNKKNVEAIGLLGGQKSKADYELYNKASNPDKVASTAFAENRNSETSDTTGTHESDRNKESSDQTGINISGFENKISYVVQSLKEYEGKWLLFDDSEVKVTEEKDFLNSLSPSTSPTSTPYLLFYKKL
Chain of Cytochrome P450 1A2 (Homo sapiens) (P05177 whole entry, looked up): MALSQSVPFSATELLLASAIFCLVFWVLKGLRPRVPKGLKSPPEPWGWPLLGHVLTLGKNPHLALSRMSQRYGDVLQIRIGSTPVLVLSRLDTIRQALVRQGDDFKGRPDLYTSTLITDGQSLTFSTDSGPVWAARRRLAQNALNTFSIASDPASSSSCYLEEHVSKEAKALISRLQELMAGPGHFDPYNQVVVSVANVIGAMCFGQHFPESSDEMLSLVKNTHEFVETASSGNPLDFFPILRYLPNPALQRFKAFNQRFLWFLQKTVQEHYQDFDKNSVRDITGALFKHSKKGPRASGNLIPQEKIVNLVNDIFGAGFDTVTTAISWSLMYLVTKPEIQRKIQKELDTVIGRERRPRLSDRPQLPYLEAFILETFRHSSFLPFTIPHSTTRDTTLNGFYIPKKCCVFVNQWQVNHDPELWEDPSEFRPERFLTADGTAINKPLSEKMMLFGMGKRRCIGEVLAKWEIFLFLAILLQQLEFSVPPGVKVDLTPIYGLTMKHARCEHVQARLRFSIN

For `NC[C@@H]1O[C@H](O[C@@H]2[C@H](O[C@@H]3O[C@H](CO)[C@@H](COC[C@H]4O[C@@H](CN)[C@@H](O)[C@@H](O)[C@@H]4N)[C@@H]3O)[C@@H](O)[C@@H](N)C[C@H]2N)[C@@H](N)[C@H](O)[C@@H]1O`, the call in assay [1], in [4] and in [8] was inactive. The Potency entry in assay [2], in assay [7] and in [10] was “inactive” in each case. The activity change, negative = inhibition in assay [3] was -1.32% (inactive); in assay [9] it was -1.17% (inactive). Besides, the Potency in [5] and in assay [6] was > 20.6 µM (inactive) each time. The max response was 1.11% in assay [9] (setting [21]) and 2.23% in assay [9] (setting [22]).
As to `CCC[C@H]1C[C@H](C(=O)N[C@H]([C@@H]2O[C@H](SC)[C@@H](O)[C@H](O)[C@@H]2O)[C@H](C)O)N(C)C1`, the result in [1], in [4] and in [8] was inactive. The Potency entry in [2], in assay [7] and in assay [10] was “inactive” in each case. In addition, the activity change, negative = inhibition is -5.24% (inactive) in assay [3] and 0.0766% (inactive) in assay [9]. In addition, the Potency in assay [5] and in [6] was > 20.6 µM (inactive) each time. Besides, the max response is -10.3% in assay [9] (setting [21]) and -10.9% in assay [9] (setting [22]).
On to `CCC(=O)O[C@@H]1[C@H](C)O[C@H](O[C@H]2[C@@H](N(C)C)[C@H](O)[C@@H](O[C@@H]3[C@@H](CC=O)C[C@@H](C)[C@@H](O)/C=C\C=C/C[C@@H](C)OC(=O)C[C@@H](OC(=O)CC)[C@H]3OC)O[C@H]2C)C[C@]1(C)O`, for which the outcome in [1], in assay [4], in [8] and in [11] was inactive. The Potency result in assay [2], in assay [7], in [12], in [14], in [15] and in assay [16] was “inactive” throughout. Besides, the Potency entry in assay [17], in assay [18], in assay [19] and in [20] was “inactive” in each case. Besides, the activity change, negative = inhibition in assay [3] is 3.96% (inactive); in assay [9], -0.346% (inactive). Further, the Potency in assay [5] and in assay [6] was > 20.6 µM (inactive) each time. For the same molecule, the max response in [9] (setting [21]) was -5.96%; in [9] (setting [22]) it was -6.47%. For the same molecule, the activity, negative = inhibition was -18.8% (inactive) in assay [13] (at 12.8 µM (top of the series), parasite line A) and -28.9% (inactive) in assay [13] (at 12.8 µM (top of the series), parasite line B).
Regarding `COc1cc2nc(N3CCN(C(=O)[C@@H]4CCCO4)CC3)nc(N)c2cc1OC`, the molecule was classed as inactive in [1], in assay [4], in assay [8] and in assay [11]. Further, the Potency result in assay [2], in assay [7], in [10], in assay [12], in [14] and in assay [15] was “inactive” throughout. Also, the Potency result in assay [16], in assay [17], in assay [18], in assay [19] and in assay [20] was “inactive” each time. The activity change, negative = inhibition is 12.6% (inactive) in [3] and 2.61% (inactive) in [9]. The Potency in assay [5] and in [6] was > 20.6 µM (inactive) in each case. Also, the results for the max response in assay [9] (setting [21]) and in [9] (setting [22]) were -3.95% and -0.955%, respectively. For the same molecule, the activity, negative = inhibition was 10.8% (inactive) in assay [13] (at 28.7 µM (top of the series), parasite line A) and 8.54% (inactive) in assay [13] (at 28.7 µM (top of the series), parasite line B).
In the case of `COc1cc(N)c(Cl)cc1C(=O)N[C@H]1CCN(CCCOc2ccc(F)cc2)C[C@H]1OC`, the call in assay [1], in assay [4], in [8] and in assay [11] was inactive. In addition, the Potency entry in assay [2], in [10], in assay [12], in [18], in assay [19] and in assay [20] was “inactive” in each case. In addition, the activity change, negative = inhibition is -12.4% (inactive) in assay [3] and 2.27% (inactive) in assay [9]. For the same molecule, the Potency in assay [5] is > 20.6 µM (inactive); in assay [6], > 20.6 µM (inactive); in assay [13] (parasite line A) it was 3.55 µM (active). The figures for the max response in [9] (setting [21]) and in assay [9] (setting [22]) were -1.69% and 0.873%, respectively.
As to `C[C@H](N)CCCC(C)(C)O`, the molecule was classed as inactive in [1], in assay [4] and in [8]. Moreover, the Potency entry in assay [2], in [7] and in assay [10] was “inactive” throughout. Besides, the activity change, negative = inhibition in assay [3] is -3.85% (inactive); in [9] it was -0.344% (inactive). The Potency in [5] and in [6] was > 20.6 µM (inactive) in each case. Moreover, the max response was determined as 0.317% in assay [9] (setting [21]) and 0.936% in assay [9] (setting [22]).
